Some of the results follow. Activity calls are given as the source filed them.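 Rule for the calls, unless noted: active = fluorescence ratio falls more than 5 SD below the full-stimulation control mean, in both duplicate runs; inactive = the rest.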

The subject of the first experiment is TRPC4 (transient receptor potential cation channel C4), mouse. Description: DAMGO-evoked mouse TRPC4 response blockade – cell-based, second screen, HEK293 TRPC4/mu-opioid, membrane potential dye, selectivity assay for TRPC6 modulator project, confirmation (AID 488928;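 active = drop in membrane potential signal beyond 5 SD of the control wells in both duplicate plates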;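 note: TRPC4 counter screen for TRPC6 hits run under conditions tuned for TRPC6 not TRPC4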). To be noted: membrane potential dye fluorescence, at 10 µM, stimulated with maximal-effect DAMGO; hits give high values.
Turning to `Cc1nnc(SCc2ccc(C(=O)c3ccc(Cl)cc3)o2)n1-c1ccccc1`, the outcome was inactive.

On to `O=C(NCCc1c[nH]c2ccccc12)C1CCN(Cc2ccc(Br)cc2)CC1`, for which the inhibition is 58% (active).

Consider `CC(NCc1ccccc1OC1CCCC1)c1ccccc1` (stereo unspecified), for which the inhibition was 79.5% (active).

The target in a further experiment is Short transient receptor potential channel 6 (Mus musculus) (UniProt Q61143). Description: blockers of TRPC6 cation channel activity – HEK293 cells, membrane potential dye, duplicate, confirmation (AID 488960).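 For inhibition: integrated fluorescence ratio of peak minus minimum over baseline after agonist.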 The conditions noted are these: ACh-evoked depolarization, at 10 µM; hits give high values.
Sequence of Short transient receptor potential channel 6 (Mus musculus) (Q61143 whole entry, looked up): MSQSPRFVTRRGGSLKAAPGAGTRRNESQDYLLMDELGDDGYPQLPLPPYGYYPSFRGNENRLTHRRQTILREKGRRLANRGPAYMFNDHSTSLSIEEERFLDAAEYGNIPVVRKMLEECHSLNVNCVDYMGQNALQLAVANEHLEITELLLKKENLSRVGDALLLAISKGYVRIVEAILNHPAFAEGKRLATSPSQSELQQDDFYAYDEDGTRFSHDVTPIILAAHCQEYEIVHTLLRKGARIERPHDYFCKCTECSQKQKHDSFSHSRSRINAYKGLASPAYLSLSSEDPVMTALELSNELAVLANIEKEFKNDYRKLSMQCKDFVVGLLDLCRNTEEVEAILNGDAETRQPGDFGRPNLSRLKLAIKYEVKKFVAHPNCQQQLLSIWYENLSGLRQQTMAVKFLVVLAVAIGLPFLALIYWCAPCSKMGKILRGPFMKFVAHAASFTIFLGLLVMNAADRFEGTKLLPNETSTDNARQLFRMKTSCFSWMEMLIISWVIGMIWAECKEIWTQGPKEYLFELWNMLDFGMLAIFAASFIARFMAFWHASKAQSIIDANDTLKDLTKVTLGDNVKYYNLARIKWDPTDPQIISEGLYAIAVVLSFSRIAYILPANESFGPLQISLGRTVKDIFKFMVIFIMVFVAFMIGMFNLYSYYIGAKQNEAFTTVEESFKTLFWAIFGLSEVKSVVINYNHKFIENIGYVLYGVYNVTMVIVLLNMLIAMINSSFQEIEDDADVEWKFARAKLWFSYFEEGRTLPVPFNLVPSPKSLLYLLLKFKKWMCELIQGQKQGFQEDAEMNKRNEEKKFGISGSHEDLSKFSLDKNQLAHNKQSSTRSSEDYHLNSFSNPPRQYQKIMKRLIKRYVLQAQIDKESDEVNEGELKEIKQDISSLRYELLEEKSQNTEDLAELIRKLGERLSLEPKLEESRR
For the compound `Cc1nnc(SCc2ccc(C(=O)c3ccc(Cl)cc3)o2)n1-c1ccccc1`, the inhibition is 62% (active).

Regarding `O=C(NCCc1c[nH]c2ccccc12)C1CCN(Cc2ccc(Br)cc2)CC1`, the compound was classed as inactive.

With `CC(NCc1ccccc1OC1CCCC1)c1ccccc1` (stereo unspecified), the inhibition is 83% (active).

The values are drawn from PubChem BioAssay.
